This note sets out measurements from PMC5700166.

Where a chain is given by its changes, count along the chain named.

Common to all, as to experiment: protein-binding microarray (PBM); PBM: ~300 nM protein, 6 mM HEPES pH 7.8, 80 mM KCl, 0.5 mM EDTA, 0.5 mM EGTA, 6% glycerol, 35 ng/ul poly-dIdC, 1% milk, 1 h, room temperature; Ap Aiptasia and Nv Nematostella (sea anemones) / Co Capsaspora / Aq Amphimedon (sponge) / Dm Drosophila / Hu human; RHD is the Rel homology domain; high values mean tight binding
Common to all, as to conditions: dsDNA, one strand shown

The target of assay [1] is T1, GST-Ap-NF-kB RHD (Exaiptasia pallida (Aiptasia), UniProt A0A913YAJ5 2-422).
T1 sequence: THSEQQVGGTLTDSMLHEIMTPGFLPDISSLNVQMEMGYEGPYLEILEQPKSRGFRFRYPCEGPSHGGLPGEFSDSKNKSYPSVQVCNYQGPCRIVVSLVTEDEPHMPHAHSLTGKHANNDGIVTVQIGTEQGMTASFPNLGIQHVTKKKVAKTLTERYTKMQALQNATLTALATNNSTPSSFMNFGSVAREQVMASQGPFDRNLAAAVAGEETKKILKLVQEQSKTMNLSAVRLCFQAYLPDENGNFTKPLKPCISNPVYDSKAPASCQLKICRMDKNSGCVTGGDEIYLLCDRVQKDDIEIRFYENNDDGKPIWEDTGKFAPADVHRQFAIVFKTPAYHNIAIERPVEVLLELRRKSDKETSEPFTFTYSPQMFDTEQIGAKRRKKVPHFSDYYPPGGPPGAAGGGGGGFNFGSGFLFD

The target of assay [2] is T2, GST-Nv-NF-kB (Cys allele) (Nematostella vectensis, UniProt E5G601 2-411).
T2 sequence: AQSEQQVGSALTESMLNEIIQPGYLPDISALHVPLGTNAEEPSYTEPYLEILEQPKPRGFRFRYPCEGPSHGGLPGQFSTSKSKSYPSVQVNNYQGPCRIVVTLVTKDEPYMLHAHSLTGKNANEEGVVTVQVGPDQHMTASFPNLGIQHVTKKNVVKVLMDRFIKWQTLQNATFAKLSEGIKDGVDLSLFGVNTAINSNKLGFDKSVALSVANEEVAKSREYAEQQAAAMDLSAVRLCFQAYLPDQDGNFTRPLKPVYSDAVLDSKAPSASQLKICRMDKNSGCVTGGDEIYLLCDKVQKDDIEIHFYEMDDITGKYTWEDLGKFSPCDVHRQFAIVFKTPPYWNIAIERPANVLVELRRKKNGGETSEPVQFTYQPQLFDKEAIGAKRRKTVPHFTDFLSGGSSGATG

Assay [3] addresses T3, GST-Nv-NF-kB (Ser allele) (Nematostella vectensis, UniProt A7UNT2 2-411).
T3 sequence: T2 sequence with Q21R, C66S, S207N, E215Q, V217A, E225K, A268E, D399E

In assay [4] the target is T4, GST-Co-NF-kB (Capsaspora owczarzaki, UniProt F1ARL5 200-546).
T4 sequence: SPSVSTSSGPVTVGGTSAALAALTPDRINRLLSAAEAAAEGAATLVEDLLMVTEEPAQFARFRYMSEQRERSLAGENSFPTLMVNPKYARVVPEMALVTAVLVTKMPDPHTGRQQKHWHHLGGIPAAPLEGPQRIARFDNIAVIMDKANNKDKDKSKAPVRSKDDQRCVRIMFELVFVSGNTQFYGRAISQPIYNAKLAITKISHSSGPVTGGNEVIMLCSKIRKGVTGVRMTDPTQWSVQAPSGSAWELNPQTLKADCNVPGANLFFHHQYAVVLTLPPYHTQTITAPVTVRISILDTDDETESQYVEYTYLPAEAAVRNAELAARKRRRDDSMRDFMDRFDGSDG

Assay [5] deals with T5, GST-Dm-Relish (Drosophila melanogaster, UniProt Q94527 99-473).
T5 sequence: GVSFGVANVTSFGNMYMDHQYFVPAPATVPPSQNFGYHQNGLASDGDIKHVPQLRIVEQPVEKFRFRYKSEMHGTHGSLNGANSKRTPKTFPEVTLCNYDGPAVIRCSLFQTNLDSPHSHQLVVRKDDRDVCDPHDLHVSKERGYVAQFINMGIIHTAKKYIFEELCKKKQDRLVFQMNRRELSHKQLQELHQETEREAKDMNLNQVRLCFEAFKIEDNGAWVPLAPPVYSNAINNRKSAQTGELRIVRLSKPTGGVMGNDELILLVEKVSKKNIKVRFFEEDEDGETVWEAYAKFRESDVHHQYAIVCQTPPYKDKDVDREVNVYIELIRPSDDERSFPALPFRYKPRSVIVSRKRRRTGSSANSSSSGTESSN

Assay [6] concerns the target T6, GST-Aq-NF-kB (Amphimedon queenslandica, UniProt A9Y5G7 2-389).
T6 sequence: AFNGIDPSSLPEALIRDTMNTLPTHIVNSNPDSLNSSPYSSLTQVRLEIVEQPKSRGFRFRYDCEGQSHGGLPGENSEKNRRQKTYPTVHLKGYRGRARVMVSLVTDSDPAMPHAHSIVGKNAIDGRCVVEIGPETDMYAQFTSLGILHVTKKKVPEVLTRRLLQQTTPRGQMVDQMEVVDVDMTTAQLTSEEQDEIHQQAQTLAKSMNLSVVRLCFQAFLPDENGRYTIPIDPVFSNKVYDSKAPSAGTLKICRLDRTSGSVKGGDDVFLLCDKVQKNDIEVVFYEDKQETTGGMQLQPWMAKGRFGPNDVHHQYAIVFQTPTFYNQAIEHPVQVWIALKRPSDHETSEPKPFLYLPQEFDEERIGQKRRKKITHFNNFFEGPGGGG

The target in assay [7] is GST-Hu-p50 (Homo sapiens, UniProt P19838 7-356).
GST-Hu-p50, sequence (P19838 7-356): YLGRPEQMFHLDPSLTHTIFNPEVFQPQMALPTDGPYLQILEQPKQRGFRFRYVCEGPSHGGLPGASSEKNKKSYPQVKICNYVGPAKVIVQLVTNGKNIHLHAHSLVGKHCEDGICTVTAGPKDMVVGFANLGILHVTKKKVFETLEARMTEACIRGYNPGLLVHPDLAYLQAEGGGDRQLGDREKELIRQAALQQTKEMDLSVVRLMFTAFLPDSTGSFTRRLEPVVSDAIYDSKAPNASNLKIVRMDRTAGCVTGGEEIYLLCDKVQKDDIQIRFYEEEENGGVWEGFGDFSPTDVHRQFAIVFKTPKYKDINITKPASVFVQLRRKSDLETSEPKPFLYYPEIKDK

Consider “CCGATTAACATCAAAAATCCCCGTGATGTTAATCGGGTCTTGATTCGCTTGACGCTGCTG”, for which the binding signal came out at 9.77 z-score in assay [1]; 10.8 z-score in assay [2]; 11.1 z-score in assay [3]; 6.22 z-score in assay [4]; 10.1 z-score in assay [5]; 8.1 z-score in assay [6]. Further, the binding signal in assay [7] stood at 7.67 z-score.

Consider “CCGATTAACATCAAGTAACCCCCTGATGTTAATCGGGTCTTGATTCGCTTGACGCTGCTG”, for which the binding signal is 6.04 z-score in assay [1]; 4.44 z-score in assay [2]; 4.98 z-score in assay [3]; 3.76 z-score in assay [4]; 6.97 z-score in assay [5]; 5.32 z-score in assay [6]. The sequence also showed a binding signal in assay [7] of 5.24 z-score.

Take “CCGATTAACATCAGTTTCCCCCATGATGTTAATCGGGTCTTGATTCGCTTGACGCTGCTG”: the binding signal in assay [1] was determined as 6.91 z-score; in assay [2] it was 6.51 z-score; in assay [3] it was 8.2 z-score; in assay [4], 10.6 z-score; in assay [5] it was 2.94 z-score; in assay [6], 5.09 z-score. In assay [7], this sequence came in with a binding signal of 6.77 z-score.

With “CCGATTAACATCACCCTTTTCCCTGATGTTAATCGGGTCTTGATTCGCTTGACGCTGCTG”, the binding signal in assay [1] stood at 2.88 z-score; in assay [2], 3.25 z-score; in assay [3] it was 5.61 z-score; in assay [4], 4.6 z-score; in assay [5], 1.52 z-score; in assay [6] it was 2.91 z-score. The sequence further gave a binding signal in assay [7] of 2.59 z-score.

As for “CCGATTAACATCAGCAATTTCCCTGATGTTAATCGGGTCTTGATTCGCTTGACGCTGCTG”, the binding signal is 3.13 z-score in assay [1]; 4.55 z-score in assay [2]; 5.81 z-score in assay [3]; 3.47 z-score in assay [4]; 1.78 z-score in assay [5]; 3.79 z-score in assay [6]. The sequence also showed a binding signal in assay [7] of 3.52 z-score.

“CCGATTAACATCAGGGGATTAACTGATGTTAATCGGGTCTTGATTCGCTTGACGCTGCTG”: the binding signal worked out at 5.48 z-score in assay [1]; 6.31 z-score in assay [2]; 7.11 z-score in assay [3]; 2.99 z-score in assay [4]; 8.54 z-score in assay [5]; 5.82 z-score in assay [6]. Besides, in assay [7], the binding signal was determined as 4.93 z-score.

On to “CCGATTAACATCAGGGAATCCCCTGATGTTAATCGGGTCTTGATTCGCTTGACGCTGCTG”, for which the binding signal in assay [1] was determined as 14.7 z-score; in assay [2], 13.7 z-score; in assay [3] it was 14.6 z-score; in assay [4], 6.28 z-score; in assay [5], 11 z-score; in assay [6], 12.1 z-score. Further, the binding signal in assay [7] is 8.34 z-score.

As for “CCGATTAACATCAAGGGGGATCCTGATGTTAATCGGGTCTTGATTCGCTTGACGCTGCTG”, the binding signal in assay [1] worked out at 8.33 z-score; in assay [2], 6.38 z-score; in assay [3], 7.04 z-score; in assay [4], 3.07 z-score; in assay [5] it was 8.84 z-score; in assay [6], 6.34 z-score. Besides, the binding signal in assay [7] is 6.91 z-score.

Consider “CCGATTAACATCAGGGGGAATGATGATGTTAATCGGGTCTTGATTCGCTTGACGCTGCTG”, for which the binding signal in assay [1] was 6.17 z-score; in assay [2], 7.14 z-score; in assay [3], 7.16 z-score; in assay [4], 6.6 z-score; in assay [5] it was 3.1 z-score; in assay [6], 4.98 z-score. In addition, in assay [7], the binding signal was found to be 5.4 z-score.

With “CCGATTAACATCAGGCATTCCCCTGATGTTAATCGGGTCTTGATTCGCTTGACGCTGCTG”, the binding signal is 6.9 z-score in assay [1]; 8.51 z-score in assay [2]; 7.12 z-score in assay [3]; 3.19 z-score in assay [4]; 7.67 z-score in assay [5]; 7.93 z-score in assay [6]. In addition, the binding signal in assay [7] stood at 5.74 z-score.

On to “CCGATTAACATCAAGGGGGTTTCTGATGTTAATCGGGTCTTGATTCGCTTGACGCTGCTG”, for which the binding signal is 9.41 z-score in assay [1]; 8.37 z-score in assay [2]; 8.76 z-score in assay [3]; 2.34 z-score in assay [4]; 9.83 z-score in assay [5]; 7.81 z-score in assay [6]. The binding signal in assay [7] was 7.39 z-score.
